Assay results: PubChem BioAssay AID588852 (The Scripps Research Institute Molecular Screening Center, 2011)
Among all 360,000 compounds or so, about 4,600 (1.3%) were called active. The sample holds actives, similar compounds and a random draw of the others, so the mix is not that of the screen.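 How the source made its calls: active means percent inhibition above its own plate's cutoff, namely the mean of that plate's compound wells plus 3 SD; inactive means the rest.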

Each compound was assayed against Muscarinic acetylcholine receptor M1 (Homo sapiens) (UniProt P11229) (assay: human M1 muscarinic receptor antagonists, primary screen, CHO-K1 cells, Fluo-8 calcium fluorescence, 1536-well (AID 588852;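 further: peak over basal fluorescence ratio during 140 s after agonist addition; 0% = ACh EC80 plus DMSO and 100% = DMSO alone without agonist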)). Conditions: CHO-K1 hM1, Fluo-8 calcium fluorescence, ACh EC80 antagonist; at 3 µM; stronger effect = higher value.
Muscarinic acetylcholine receptor M1 (Homo sapiens), sequence (P11229 whole entry, looked up): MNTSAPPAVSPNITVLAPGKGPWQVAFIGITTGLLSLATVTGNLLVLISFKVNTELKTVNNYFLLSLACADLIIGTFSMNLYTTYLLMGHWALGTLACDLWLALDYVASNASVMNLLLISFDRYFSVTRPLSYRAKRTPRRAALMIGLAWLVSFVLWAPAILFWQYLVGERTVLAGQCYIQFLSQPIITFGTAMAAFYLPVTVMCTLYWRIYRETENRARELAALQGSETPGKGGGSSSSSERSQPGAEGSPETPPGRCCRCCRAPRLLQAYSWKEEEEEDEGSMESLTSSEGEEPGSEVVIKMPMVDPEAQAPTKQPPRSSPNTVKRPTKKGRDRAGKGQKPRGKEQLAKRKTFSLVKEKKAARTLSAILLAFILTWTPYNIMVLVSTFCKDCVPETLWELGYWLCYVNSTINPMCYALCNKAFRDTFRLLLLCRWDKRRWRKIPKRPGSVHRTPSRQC

Compound	inhibition
O=c1c2c(nc3n1CCCCC3)sc1c(O)cccc12	-13.7% (inactive)
NC(c1csc(NC(=O)Nc2cccc(C(F)(F)F)c2)n1)C1CCCCC1 (centres undefined)	2.03% (inactive)
O=S(=O)(c1cccc(Cn2nnc(-c3ccc(F)cc3)n2)c1)N1CCOCC1	27.1% (active)
O=C(NCc1ccco1)/C(=C\c1cccc([N+](=O)[O-])c1)NC(=O)c1ccco1	-2.79% (inactive)
CSCCNCc1cn(-c2ccc(F)cc2F)nc1-c1ccccc1C	-13.6% (inactive)
CN(C)S(=O)(=O)N1CCC(Oc2cccc(C(=O)NCCCC3CCCC3)c2)CC1	26.7% (inactive)
Cc1ccc(N(Cc2cc3ccccc3[nH]c2=O)C(=O)c2cccs2)cc1	-3.76% (inactive)
CCC(C(=O)Nc1ccc(C(C)C)cc1)c1ccccc1 (centres undefined)	37.1% (active)
CC(C)C1C(=O)N(Cc2cn(CCC3OCCO3)nn2)CCS(=O)(=O)N1Cc1ccc(-c2ccccc2C(F)(F)F)cc1 (centres undefined)	-16.4% (inactive)
O=C(OCC(=O)N1CCc2ccccc21)C1CCCN1S(=O)(=O)c1ccc(Cl)cc1 (centres undefined)	-8.54% (inactive)
Cc1ccccc1C#CC1=CC(=O)CC(C)(C)C1	-7.17% (inactive)
Cc1ccc(CC(=O)Nc2ccc(S(=O)(=O)N3CCOCC3)cc2)cc1C	-11.9% (inactive)
O=C(Nc1nnc([C@H]2C[C@H](O)[C@@H](CO)O2)s1)c1cccc(Cl)c1	-7.54% (inactive)
Cc1cc(C)n2nc(C(=O)OCC(=O)N(CCC#N)c3ccc(F)cc3)nc2n1	-14.2% (inactive)
CSc1ccc(CN2C(=O)NC3(CCCCCC3)C2=O)cc1	8.79% (inactive)
CCOP(=O)(OCC)C(Cc1ccccc1)N=C(c1ccccc1)c1ccccc1 (centres undefined)	-5.83% (inactive)
CCCC1=Nc2cc(C(=O)NCCN3CCCC3)ccc2Sc2ccccc21	44% (active)
CCOC(=O)[C@H]1[C@H]2COc3ccc(Br)cc3[C@@H]2N2C(=O)CN(C)C(=O)[C@@]12C	-4.45% (inactive)
COc1cc2ccccc2cc1C(=O)Nc1ccncc1	-10.8% (inactive)
CCCc1nc2ccccc2c(C(=O)OCc2nnc(-c3cc(OC)c(OC)c(OC)c3)o2)c1CC	24.3% (active)
CCc1nc2c(OCc3ccccc3)cccn2c1N(C)C(=O)c1ccco1	-4.6% (inactive)
CCN1CCN(c2c(Cl)cccc2NC(=O)c2ccc(Br)o2)CC1	33% (active)
CC(=O)Nc1cccc(-c2ccnc3c2CC(C)(C(=O)NCc2ccco2)O3)c1 (centres undefined)	-8.07% (inactive)
O=C(c1ccc(OC2CCN(C/C=C/c3ccc(F)cc3)CC2)cc1)N1CCCCC1	29.3% (inactive)
CCC(C)Sc1nc2c(cnn2-c2ccc(F)cc2)c(=O)[nH]1 (centres undefined)	-10.5% (inactive)
Clc1ccccc1Nc1nc(NCc2cccs2)nc2ccsc12	7.85% (inactive)
CCCCNC(=O)CSc1nc2ccc(NC(=O)CSc3nnc(COc4ccccc4C)n3C)cc2s1	-13.4% (inactive)

Compound	inhibition
COc1cc(C(=O)NCc2cc3cc(Cl)ccc3n2C)cc(OC)c1OC	-19.2% (inactive)
CCOC(=O)c1nnn(CC(=O)Nc2cccc(F)c2)c1C(=O)OCC	-2.12% (inactive)
COc1cc(NC(=O)c2cc(-c3ccc(F)cc3OC(C)C)n[nH]2)cc(OC)c1OC	8.53% (inactive)
NCCCNC(=S)NCCCN(Cc1ccc(Cl)cc1)c1ccc(Br)cn1	-0.49% (inactive)
COc1ccccc1N1CCN(CCCCOc2ccc(F)cc2)CC1	30.4% (active)
O=C(c1ccc(N2CCOCC2)c([N+](=O)[O-])c1)N1CCN(c2ccccc2F)CC1	-20.3% (inactive)
CN(C)CCCCCN(C)Cc1cc2ccccc2o1	-3.73% (inactive)
O=C(CN1CCN(c2ccccc2O)CC1)NC(=O)NCc1ccccc1	-3.68% (inactive)
CC(=O)NC(CC(=O)Nc1cccc(S(=O)(=O)N2CCCC2)c1)c1ccccc1 (centres undefined)	3.34% (inactive)
O=C(NC(c1ccc(-c2ccccc2)cc1)c1cnccn1)C1CCN(CCOc2ccc(Cl)cc2Cl)CC1 (centres undefined)	-16.7% (inactive)
O=C(Nc1cccc(Cl)c1)c1cncn1-c1ccc(F)cc1	-4.54% (inactive)
COc1cccc(C=CC(=O)C=CC=Cc2ccccc2)c1	-3.17% (inactive)
Cc1ccc(S(=O)(=O)N2CCN(Cc3cccc(C)c3O)CC2)cc1	4.67% (inactive)
CC(=O)N[C@@H](C)C(=O)N1CCC(n2nccc2NC(=O)CCCc2ccccc2)CC1	-3.58% (inactive)
CSCCC(NC(=O)c1ccccc1)C(=O)N1CCN(Cc2ccc(Cl)cc2)CC1 (centres undefined)	31.4% (active)
COc1ccccc1S(=O)(=O)NCc1ccc(C(=O)N(C)Cc2ccc(F)cc2)cc1	-14.8% (inactive)
CCC(=O)c1ccc(N2CCN(C(=O)c3cc([N+](=O)[O-])ccc3F)CC2)c(F)c1	11.9% (inactive)
O=C1NC(O)CCN1C1CC(O)C(CO)O1 (centres undefined)	4.13% (inactive)
COc1ccccc1CNc1nc(Nc2ccccc2Cl)c2sccc2n1	30.1% (active)
COc1ccc(C(C#N)=C2C=CC(=NO)c3ccccc32)cc1	22% (inactive)
CCOC(=O)c1ccn(S(=O)(=O)c2ccc(C)cc2)c1-c1ccccc1	13.3% (inactive)
CC1(Cc2cccc(C#N)c2)C(=O)Nc2ccc(-c3cccc(C(F)(F)F)c3)cc21 (centres undefined)	-21.5% (inactive)
Cc1ccc(Sc2ccc(NC(=O)c3ccc(F)cc3)cc2C#N)cc1	9.62% (inactive)
CC1CN(S(=O)(=O)c2ccc(C(=O)NN3CCN(C)CC3)cc2)CC(C)O1 (centres undefined)	9.23% (inactive)
CCN(CC)CCN(C(=O)c1cc(Cl)sc1Cl)c1nc2cc3c(cc2s1)OCO3	83.7% (active)
OC[C@@H]1CN(Cc2cccs2)C[C@H](n2cnc3c(NC4CCCC4)ncnc32)O1	-11.8% (inactive)
Cc1cc(OC(=O)c2ccc(Cl)cc2)cc(=O)n1C	-25.4% (inactive)
